Source: PubChem BioAssay (National Center for Advancing Translational Sciences (NCATS))
PNC inhibitor: High Content Assay for Compounds that inhibit the Assembly of the Perinucleolar Compartment; AID 2417, 2010; activity change (PNC), negative = inhibition, % at 10 µM; PC3M PTB-GFP, PNC prevalence imaging, 16 h; active compounds read low; actives 3.1% (n = 140,000);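 active = readout at or below -70, meaning at least 70% loss of cells showing the perinucleolar compartment, a nuclear body marking cancer cells; inconclusive = readout between -30 and a set limit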;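 note: plate controls were DMSO wells for no effect and camptothecin positive control wells for full effect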
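Compounds are pinned in duplicate onto adhered PC3M cells stably expressing GFP-tagged PTB and incubated 16 h at 37 C. Cells are then fixed, nuclei stained with Hoechst, and PNC-positive cells counted.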
HPGD inh: qHTS Assay for Inhibitors of HPGD (15-Hydroxyprostaglandin Dehydrogenase). 15-hydroxyprostaglandin dehydrogenase [NAD(+)] (Homo sapiens), P15428. purified HPGD, NADH fluorescence kinetic, PGE2 substrate. Potency, µM, for inactives: at the top dose activity change, negative = inhibition, most hits filed as inhibitors. actives 4.3% (n = 150,000); note: potency is the fitted concentration of half-maximal effect
Target sequence (P15428 whole entry, looked up): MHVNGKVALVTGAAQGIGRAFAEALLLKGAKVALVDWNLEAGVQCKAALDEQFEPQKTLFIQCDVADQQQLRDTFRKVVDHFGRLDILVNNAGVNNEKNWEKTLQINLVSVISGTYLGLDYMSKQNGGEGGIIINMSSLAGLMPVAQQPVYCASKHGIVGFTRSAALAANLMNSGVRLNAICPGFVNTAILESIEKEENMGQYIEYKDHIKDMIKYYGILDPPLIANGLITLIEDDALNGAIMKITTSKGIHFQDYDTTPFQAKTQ
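20 nM HPGD preincubated 15 min at room temperature with compound in 50 mM Tris-HCl pH 8, 0.01% Tween 20. Started with 1 mM NAD+ and 30 uM prostaglandin E2; NADH fluorescence (360/450 nm) read 5 times over 30-s intervals, last minus first.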
ALOX12 inhib: qHTS Assay for Inhibitors of 12-hLO (12-human lipoxygenase); purified 12-hLO, xylenol orange hydroperoxide absorbance; actives 0.12% (n = 150,000); Polyunsaturated fatty acid lipoxygenase ALOX12 (Homo sapiens), P18054; Potency, µM (series often up to 57.1 µM), inactives show top-dose activity change, negative = inhibition, most hits filed as inhibitors; AID 1452, 2008; active = well fitted inhibition curve with a large enough effect; inconclusive = small, poorly fitted or top-dose-only effect; note: potency is the fitted concentration of half-maximal effect; nearly all actives have a fitted effect of over 55% in size
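150 nM 12hLO, 25 mM Hepes pH 7.0 + 0.01% Triton X-100; cpd preinc 15 min RT; 40 uM arachidonic acid, 30 min RT; Fe-XO 30 min; A573/A405 ratio as read-out.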
Lamin A splicing: qHTS Assay for Modulators of Lamin A Splicing; actives 0.01% (n = 200,000); AID 1487, 2009; Potency, µM (top dose mostly 46.1 µM), for inactives: at the highest dose ratio change, negative = inhibition, actives largely listed as inhibitors; HeLa LMNA splicing GFP/RFP minigene ratio, 48 h; active = well fitted inhibition curve with a large enough effect in the signal ratio, with a control signal flat, not every such curve was filed as active; inconclusive = small, poorly fitted or top-dose-only effect, or effect the other way, or a change in a side signal; the % refers to the signal ratio; note: potency is the fitted concentration of half-maximal effect
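Read-out is the ratio of GFP to DsRed2 object intensity, acquired by 488 nm laser-scanning cytometry on HeLa lamin A-EGFP minigene reporter cells. Compound incubation 48 hrs at 37 °C in Opti-MEM with 2% FBS; DMSO 0.5% final.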
ALDH1A1 inh: qHTS Assay for Inhibitors of Aldehyde Dehydrogenase 1 (ALDH1A1). Purified ALDH1A1, NADH fluorescence, propionaldehyde substrate. Potency, µM (series often up to 75.3 µM), for the others: at the top dose activity, negative = inhibition, actives largely listed as inhibitors. AID 1030, 2008. actives 7.3% (n = 220,000);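 note: potency is the fitted concentration of half-maximal effect; plate controls were no enzyme wells and a reference inhibitor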
* marks the source's active call; other numbers are inactive results; ? = inconclusive; / = no result shown; [ ] = remark or other dose. Hits are enriched below; roughly 10% of the tested compounds scored in any of these assays. Unless noted, calls come from the whole dose curve; as a rule, active = well fitted inhibition curve with a large enough effect (not every such curve was filed as active); inconclusive = small, poorly fitted or top-dose-only effect, or another doubt; inactive = no such curve, though single readings can be large or run the other way. Unless noted, % is set by controls: 0 for no effect and ±100 for the full control effect.

SMILES	PNC inhibitor	HPGD inh	ALOX12 inhib	Lamin A splicing	ALDH1A1 inh
O=C1Cn2c(nc3ccccc32)N1c1ccccc1F	-102*	-3%	2%	1%	6%
CCC(c1nnc(SCC(=O)Nc2cc(Cl)ccc2C#N)n1C1CCCCC1)N(C)C (stereo unspecified)	-107*	-14%	-1%	-20%	4%
COC(=O)Cn1c(=NC(=O)c2ccc3c(c2)OCCO3)sc2ccccc21	/	/	/	6%[46 µM]	/
CC(=O)N1CCC[C@@]2(CCN(C(=O)Nc3cccc(C#N)c3)C2)C1	/	-1%	7%	/	16%
N/C(Cc1ccccc1)=N\OC(=O)c1cccc2ccccc12	?	2.5µM*	2%	14%	-6%
COc1cccc(CN(CC2CCCO2)S(=O)(=O)c2ccc(S(=O)(=O)N(C)C)cc2)c1 (stereo unspecified)	-22	-13%	0%	-8%	2.8µM*
C=CCc1cc(C=O)cc(OC)c1OCc1ccc(C(=O)O)cc1	/	/	/	-14%[46 µM]	10µM*
CCC(=O)N1CCc2cc(CNC(=O)Nc3cc(C)ccc3C)ccc21	/	/	/	16%[46 µM]	/
CN[C@@H](c1ccncc1)[C@@H](NC)c1ccncc1	/	-8%	-2%[11.4 µM]	/	3%[13.5 µM]
CCOc1ccccc1N1C(=O)CC(Sc2n[nH]c(-c3ccccc3)n2)C1=O (stereo unspecified)	/	/	/	?	11µM*
NC(=O)N[C@H]1NC(=O)NC1=O	/	-4%	5%[25.6 µM]	?	7%[20.9 µM]
Cc1ccc(C(=O)Oc2ccc(N3C(=O)CCC3=O)c(C)c2)cc1	/	/	/	?	13%
COc1ccc(NC(=O)c2cc3c(=O)n(Cc4cccnc4)ccc3nc2C)c(OC)c1	/	/	/	8%[46 µM]	/
CCCSc1cc(N2CCN(C)CC2)nc(-c2ccc(OC)cc2)n1	-81*	-19%	3%	-7%	?
CC(=O)N(Cc1cccnc1)c1nc2c(C)c(C)ccc2s1	/	/	/	21%[46 µM]	/
C=C(C)Cn1cnc2c(oc3nc4c(cc32)CCCC4)c1=O	/	/	/	/	1µM*
CC(=O)Nc1c(I)c(C(=O)N[C@H]2[C@@H](O)[C@H](O)[C@H](CO)O[C@@H]2O)c(I)c(N(C)C(C)=O)c1I	/	1%	1%[25.6 µM]	?	11%[20.9 µM]
O=[N+]([O-])c1ccc(S(=O)(=O)Cc2ccccc2)c([N+](=O)[O-])c1	/	-15%	-5%[11.4 µM]	/	1.3µM*
O=S(=O)(NCCOCC(F)(F)F)c1ccc2oc3ccccc3c2c1	17	?	-1%	-5%	8.9µM*
COCC(=O)N1CCC2(CCCN(Cc3cc(C(F)(F)F)cc(C(F)(F)F)c3)C2)CC1	/	-7%	1%	/	3%
O=C(NCC1CCN(S(=O)(=O)c2ccccc2)CC1)Nc1ccccc1	/	/	/	/	28µM*
CCN(CC)C(=O)CSc1nc2c(sc(=S)n2CC)c(=O)n1-c1ccccc1	?	-4%	1%	2%	?
CCCCCCC=O	/	-3%	-1%	/	-9%
NS(=O)(=O)c1ccc(NC(=S)NCc2ccc3c(c2)OCO3)cc1	/	/	/	6%[46 µM]	22µM*
CCOC(=O)c1c(SCC(=O)Nc2nc3ccc(C)cc3s2)nc(=O)[nH]c1C	/	/	/	2%[46 µM]	/
SMILES	PNC inhibitor	HPGD inh	ALOX12 inhib	Lamin A splicing	ALDH1A1 inh
CO/N=C/C1C(=O)NN=C1c1ccccc1 (stereo unspecified)	/	/	/	-4%[46 µM]	2%
C=CCN(Cc1cccc(OC)c1OC)S(=O)(=O)N(C)C	42	-14%	10%	4%	25µM*
COc1cc(CN2CCN(c3cccc(C)c3C)CC2)cc(OC)c1O	25	-9%	4%	-4%	-9%
COc1ccc(CSc2nnc(C)n2N)cc1[N+](=O)[O-]	/	/	/	10%[46 µM]	13µM*
CC(C)CCNC(=O)CN1C(=O)CCn2nc(-c3cn(C)c4ccccc34)cc21	/	/	/	9%[46 µM]	/
CN1c2ccsc2/C(=N/Nc2ccccc2)CS1(=O)=O	/	/	/	-19%[46 µM]	13µM*
O=C1C(=Cc2ccco2)C(=O)c2ccccc21	32	-24%	-2%	-2%	13µM*
CCOC(=O)N1CCN(c2ccc(C(F)(F)F)cn2)CC1	?	?	1%	-5%	6%
CCOc1ccc(C(=O)NCC(=O)OCc2cc(C(C)=O)ccc2OC)cc1	?	-6%	1%	-17%	3.5µM*
Cc1cc2cc(CNC(=S)Nc3ccc(OC(F)(F)F)cc3)ccc2[nH]1	14	-8%	-14%	?	-1%
Cc1ccc(-c2c(C#N)c(N)n3c(nc4ccccc43)c2C#N)cc1	14	?	-6%	?	19µM*
O=C(Nc1ccccc1C(=O)N1CCCC1)c1cccc(S(=O)(=O)N2CCCCCC2)c1	45	1%	-11%	-4%	-1%
CN(C)S(=O)(=O)c1cccc(C(=O)C2=C3SC=C(c4ccccc4)N3CC2)c1	-20	-25%	-10%	8%	2µM*
Cc1ccc(CN=Cc2[nH]c3ccc(Br)c(Cl)c3c2O)cc1	20	28µM*	?	-5%	0.4µM*
CC1CN(C(=O)C(C)Sc2nc3ccccc3s2)CC(C)O1 (stereo unspecified)	-1	28µM*	-6%	10%	?
CC(C)NC(=O)CSCc1ccccc1Cl	-23	-16%	1%	-1%	-4%
COC(=O)c1ccc(-c2ccc(C(c3c(C)[nH][nH]c3=O)c3c(C)[nH][nH]c3=O)o2)cc1	/	/	/	/	3.5µM*
Cc1ccc(C(=O)N/C(=C\c2ccc(F)cc2)C(=O)NCc2ccncc2)cc1	-119*	-6%	-2%	-8%	-3%
Cn1nc(-c2ccccc2)c(CO)c1Oc1ccc(F)cc1	/	/	/	/	-5%
CCOC(=O)N1CCN(C(=O)c2sc3nc(-c4ccc(F)cc4)cn3c2C)CC1	15	-2%	-2%	4%	1%
Cc1nn(CC(C)C)c(=S)[nH]c1=O	-83*	-10%	-6%	5%	-11%
C#C[C@]1(OC(C)=O)CC[C@H]2[C@@H]3CCC4=CC(=O)CC[C@@H]4[C@H]3CC[C@@]21C	/	-6%	-6%[0.00818 µM]	/	6%
COc1cc(NC(=S)NC(=O)c2ccccc2F)ccc1NC(=O)c1ccco1	18	-26%	-2%	3%	32µM*
N#CCCN1CCN(C2=NC(=O)/C(=C\c3cccs3)S2)CC1	/	/	/	-7%[46 µM]	25µM*
Cc1ccc(NC(=O)CSCc2n[nH]c(=O)[nH]2)c(Br)c1	/	/	/	?	10%
CCC1SC(N)=NC1=O (stereo unspecified)	-90*	-11%	1%	1%	11%
